Screens: PubChem BioAssay, National Center for Advancing Translational Sciences (NCATS)
An excerpt weighted towards active compounds, which were near 7.9% of everything screened.
HT1080 IDH1KD tx: toxicity to HT-1080 IDH1 knockdown cells (counter line); HT-1080 IDH1 knockdown viability, ATP luminescence, 48 h; Potency, µM (highest dose often 46.1 µM), for inactives: at the highest dose activity, negative = toxicity, actives largely listed as cytotoxic; 360,000 tested, 2% active;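 also: 0% = DMSO wells and -100% = cell-free medium wells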
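Viability of IDH1-knockdown HT-1080 fibrosarcoma cells was assessed by CellTiter-Glo after 48 h at 37 °C with titrated compound; concentration-effect curves were classified by fit quality and response size.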
HT1080NT lethal: kills 2HG-producing HT-1080-NT fibrosarcoma cells | HT-1080-NT fibrosarcoma viability, CellTiter-Glo ATP luminescence, 48 h | Potency, µM (highest dose often 46.1 µM), without a hit: top-dose activity, negative = less viability, most hits filed as cytotoxic | 360,000 tested, 1.6% active;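 also: NT is the 2HG producing partner of a matched IDH1 knockdown line; 0% = DMSO-treated cells and -100% = media-only wells without cells; nearly all actives have a fitted effect of over 55% in size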
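Luminescent CellTiter-Glo readout after 48 hours of compound exposure at 37 degrees C defined viability of HT-1080-NT cells. Activity was normalized to DMSO wells and cell-free media wells; concentration-response curves were fitted and assigned curve classes.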
KB-3-1 cytotox: KB-3-1 parental cell cytotoxicity; AID 1347075; KB-3-1 viability, CellTiter-Glo ATP luminescence, 72 h; 400,000 tested, 1.4% active; Potency, µM (top dose mostly 46.1 µM), usual class: cytotoxic; also: % is scaled to controls: 0 for no effect and ±100 for the full control effect; nearly all actives have a fitted effect of over 60% in size
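Cytotoxicity measured as CellTiter-Glo luminescence after 72 h at 37 C. Compound titrations were pinned onto drug-naive KB-3-1 parental adenocarcinoma cells grown in DMEM with 10% FBS, and normalized data fitted to concentration-response curves.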
SW480 rereplic: inducers of DNA re-replication in SW480 colon cancer cells; 340,000 tested, 1.8% active; Potency, µM (top dose mostly 46.1 µM), for the others: at the highest dose re-replication activation, usual class: activators; SW480 DNA re-replication, Hoechst DNA content imaging, 48 h; also: % of control where 0% means no effect; nearly all actives have a fitted effect of over 55% in size
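Hoechst fluorescence of nuclei (405 nm excitation, 500-530 nm emission) measured by plate-scanning imager after 48 hr compound exposure at 37 C; re-replication scored as increased number of nuclei with elevated intensity.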
MCF10A rerep: inducers of DNA re-replication in MCF 10A breast cells | MCF 10A DNA re-replication, Hoechst nuclear intensity, 48 h | Potency, µM (titrated, usually from 46.1 µM), for the others: at the highest dose activity, positive = re-replication, usual class: activators | 350,000 tested, 2.9% active | AID 624296; also: % of control where 0% means no effect; nearly all actives have a fitted effect of over 50% in size
KB-V1 cytotox: KB-V1 MDR subline cytotoxicity; KB-V1 MDR cells viability, CellTiter-Glo, 72 h; Potency, µM (doses to about 46.1 µM), hits mostly cytotoxic; 400,000 tested, 3.4% active; also: % is scaled to controls: 0 for no effect and ±100 for the full control effect; nearly all actives have a fitted effect of over 60% in size
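Following 72 h at 37 degrees C with compound, KB-V1 cell viability was read by CellTiter-Glo luminescence, medium being phenol-red-free DMEM plus 10% FBS; concentration-response parameters came from normalized, curve-fitted qHTS data.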
The depositor's hits bear a star; i = inactive; ? = inconclusive; · = no result shown; [ ] = remark or other dose. Calls follow the shape of the dose curve; as a rule, active = well fitted curve in the direction sought with a large enough effect; inconclusive = small, poorly fitted or top-dose-only effect, or another doubt; inactive = no such curve, though single readings can be large; an effect the other way counts as inactive or inconclusive. Potency is read from the fitted curve at half-maximal effect.

SMILES	HT1080 IDH1KD tx	HT1080NT lethal	KB-3-1 cytotox	SW480 rereplic	MCF10A rerep	KB-V1 cytotox
Cc1ccc(-c2ccc(C3C(C#N)=C(N)Oc4n[nH]c(C)c43)o2)cc1 (stereo unspecified)	-15%	-20%	i	?	23µM*	26µM*
COc1ccc(CNC(=O)c2cc3ccccc3o2)cc1OC	-18%	-9%	i	13%	-1%	8.2µM*
Cn1c(=O)n(C)c2cc(NC(=O)COc3ccccc3)ccc21	-1%	0%	i	-12%	2%	i
COc1ccc(CCC(=O)Nc2ncc(C)s2)cc1OC	7%	4%	?	?	12%	i
O=S(NCc1ccccc1)C12CC3CC(CC(C3)C1)C2 (stereo unspecified)	0%	-1%	i	1%	-6%	i
CCOc1cc(CNCCSc2nnnn2C)cc(Br)c1OCc1ccc(F)cc1	-93%	23µM*	?	?	28%	18µM*
O=C(CSc1nc(Cc2ccccc2)nc2ccccc12)Nc1nc2c(s1)CCCC2	?	-7%	i	21µM*	23µM*	?
CC(CC(=O)Nc1ccc(S(=O)(=O)N2CCOCC2)cc1)c1ccccc1 (stereo unspecified)	-14%	0%	i	-2%	9%	i
Cc1cc2[nH]c(=O)c(=O)[nH]c2cc1S(=O)(=O)N1CCN(c2cccc(C(F)(F)F)c2)CC1	-20%	-1%	i	-11%	16µM*	i
CC(C)C[C@H](NC(=O)N1CC(=O)Nc2ccccc21)C(=O)N1CCC(C(=O)O)CC1	9%	13%	i	0%	8%	?
COc1cccc(NC(=O)CSc2nc(-c3ccccc3Cl)nc3c2Cc2c(CO)cnc(C)c2O3)c1	·	·	?	·	·	i
Cc1cccc2sc(NS(=O)(=O)c3ccccc3)nc12	-2%	-15%	i	?	7%	i
Oc1c(Cl)cc(Cl)cc1/C=N/Nc1ncc(Br)cn1	?	?	?	0.16µM*	?	i
CCOC(=O)N1CCN(Cc2nc(-c3ccc(OC)cc3)no2)CC1	2%	3%	i	-5%	17%	8.2µM*
CC(OC(=O)c1cccc(-n2cnnn2)c1)C(=O)Nc1ccc(N(C)C)cc1 (stereo unspecified)	-7%	-18%	i	-1%	10%	i
Cc1nc2ccc(NS(=O)(=O)c3ccc(F)cc3F)cc2s1	0%	6%	?	0%	4%	4.1µM*
Cc1c(CC(=O)NCc2ccccc2)c(=O)oc2c(C)c(O)ccc12	·	·	13µM*	·	·	?
COc1cc(OC)nc(C(NC(=O)C2CCN(Cc3ccc(N(C)C)cc3)CC2)c2ccc(F)cc2)n1 (stereo unspecified)	0%	1%	i	·	·	i
O=C(/C=C/c1ccc(Br)cc1)c1ccc(NC2=NCCCS2)cc1	?	?	21µM*	4.6µM*	5.2µM*	i
COc1ccc(OCC(=O)Nc2ccc(OC)c(S(=O)(=O)N3CCCCC3)c2)cc1	?	-18%	21µM*	16µM*	?	i
Cc1cc(C)c2cc(CN(CC3CCCO3)S(=O)(=O)c3ccc4c(c3)OCCO4)c(=O)[nH]c2c1 (stereo unspecified)	-24%	-10%	i	24%	-46%	16µM*
CCOc1cc(/C=C2\CCCc3c2nc2ccccc2c3C(=O)O)ccc1OC	18%	-2%	i	?	4%	i
COc1ccc(-c2cc(=O)oc3cc(OC(=O)C4CCCCC4)c(Cl)cc23)cc1	-11%	-7%	i	12µM*	12µM*	i
O=C(Nc1ccc(Cl)c([N+](=O)[O-])c1)C(Sc1ccccc1)c1ccccc1 (stereo unspecified)	21µM*	?	26µM*	13%	?	?
Cc1ccc(CN2CCN(/N=C/c3sccc3C)CC2)c(C)c1	24%	14%	i	0%	20%	15µM*
SMILES	HT1080 IDH1KD tx	HT1080NT lethal	KB-3-1 cytotox	SW480 rereplic	MCF10A rerep	KB-V1 cytotox
O=C(O)CCN1C(=O)c2ccc(NC(=O)COc3ccccc3)cc2C1=O	5%	-1%	·	-6%	1%	·
Cc1nc2ccccc2c2oc(C(=O)NCc3ccccn3)cc12	-18%	-1%	i	-4%	14%	2.6µM*
O=C(CSc1ncc2c(n1)-c1ccc(Cl)cc1N(Cc1ccccc1)S2(=O)=O)Nc1ccccc1C(F)(F)F	·	·	i	·	·	i
Cc1ccc(Nc2nc(N)nc(COC(=O)C3=COCCO3)n2)cc1	-5%	1%	i	-21%	5%	i
Cc1[nH]c2ccccc2c1C(=O)c1cc(Cc2ccccc2)sc1N	?	?	21µM*	·	·	18µM*
Cc1ccc2oc(-c3cccc(NC(=S)NC(=O)/C=C/c4ccco4)c3)nc2c1	?	?	?	?	9.2µM*	?
CC(=O)NC(Cc1ccc(I)cc1)C(=O)NCC(N)C(=O)c1ccccc1 (stereo unspecified)	1%	-1%	·	·	·	·
CC(C)COc1ccc(C(=O)Nc2sc3c(c2C(=O)O)CC(C)(C)OC3)cc1	-28%	?	8.2µM*	-80%	?	i
CC(C)OC(=O)c1sc2nc(-c3ccccc3)ccc2c1N	0%	-6%[9.24 µM]	i	5.8µM*	?	i
CCOC(=O)c1ccc(-n2c(C)ccc2C)cc1	2%	-3%	i	3%	10%	i
C=CC[C@]12CCc3ccccc3C1N(c1ccc(C(=O)OCC)cc1)C2=O (stereo partly specified)	-1%	?	i	2%	8%	i
COc1ccc(N=C2NC(=O)/C(=C\c3ccco3)S2)cc1	-4%	-1%	i	8%	?	i
CCN(CC(=O)Nc1ccc2c(c1)OCCO2)CC(=O)Nc1ccc2c(c1)OCO2	3%	-1%	i	1%	-9%	i
Cc1cc(NC(=O)Cn2c(=O)n(Cc3ccccc3)c(=O)c3ccccc32)no1	4%	-1%	i	8%	12%	7.3µM*
CNc1ccc(C=C2C=CC=C2)cc1	·	·	i	·	·	i
CCC(O)CC(C(=O)NNc1ccccc1)C(=O)NNc1ccccc1 (stereo unspecified)	5.8µM*	2.6µM*	?	-76%	?	i
CCOc1cc(C(=O)N2CCN(C/C=C/c3ccccc3)CC2)cc(OCC)c1OCC	-13%	-4%	i	-6%	?	?
Cc1nn(C)c(Cl)c1NC(=O)OCc1ccc(Cl)cc1Cl	-26%	-2%	4.1µM*	2%	?	2.6µM*
